# Screening data from PubChem BioAssay.
# Tb PFK inh: blocks T. brucei phosphofructokinase; T. brucei PFK, ADP-Glo luminescence; AID 485367; Potency, µM (doses to about 57.5 µM), for the others: top-dose activity, negative = inhibition, actives largely listed as inhibitors; 0.17% of 330,000 active; O15648;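 also: 0% = uninhibited 1x PFK enzyme wells and -100% = no-enzyme wells; nearly all actives have a fitted effect of over 60% in size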
#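 Luminescent ADP detection (ADP-Glo, two-step: ATP depletion then ADP-to-ATP conversion for luciferase) reported PFK activity after 45 min room-temperature reaction of 1.25 nM enzyme with 0.5 mM F6P and 0.1 mM ATP at pH 8.0.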
# PGK inhibitor: inhibitors of T. brucei phosphoglycerate kinase; 0.043% of 380,000 active; Potency, µM (series often up to 57.5 µM), for the others: at the top dose activity change, negative = inhibition, most hits filed as inhibitors; PGK/GAPDH coupled, Kinase-Glo luminescence, 60 min; AID 602233; also: nearly all actives have a fitted effect of over 60% in size
# Target sequence (P07378 whole entry, looked up): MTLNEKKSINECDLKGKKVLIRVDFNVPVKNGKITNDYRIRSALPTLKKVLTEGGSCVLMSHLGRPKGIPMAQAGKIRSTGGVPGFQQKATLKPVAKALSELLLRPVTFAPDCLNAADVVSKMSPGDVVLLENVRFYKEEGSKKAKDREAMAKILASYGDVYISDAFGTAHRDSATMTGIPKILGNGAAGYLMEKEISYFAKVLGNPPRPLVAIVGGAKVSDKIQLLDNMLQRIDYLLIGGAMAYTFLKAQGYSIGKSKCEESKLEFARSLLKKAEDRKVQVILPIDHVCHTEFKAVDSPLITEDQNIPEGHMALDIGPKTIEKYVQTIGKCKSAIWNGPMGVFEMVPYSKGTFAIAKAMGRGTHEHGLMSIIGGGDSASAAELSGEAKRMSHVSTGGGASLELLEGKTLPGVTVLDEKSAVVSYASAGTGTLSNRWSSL
#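 Luminescent ATP detection (Kinase-Glo Plus) follows a 60-minute room-temperature incubation, with wells lacking PGK as controls. Buffer: 100 mM TEA (pH 7.6), 5 mM MgCl2, 0.01% Tween-20. Coupling enzyme GAPDH (100 nM final) supplies unstable 1,3-BPG in-well.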
# GLS inhibitor: blocks human kidney-isoform glutaminase activity. 0.21% of 410,000 active. O94925. GLS enzymatic activity, qHTS titration. Potency, µM (series often up to 45.5 µM), without a hit: at the highest dose activity change, negative = inhibition, usual class: inhibitors
#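 hKGA in 45 mM KH2PO4 pH 8.2, 0.02% Tween-20 with pin-transferred compounds; 1 mM L-glutamine (stock) plus glutamate oxidase/HRP/Amplex Red coupling added. Fluorescence read initially and after 30 min at RT.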
# BCR signal inh: inhibitors of chronic active B-cell receptor signaling | ABC-DLBCL IkBa-CBG/CBR reporter, luminescence ratio, 4 h | Potency, µM (titrated, usually from 46.1 µM), inactives show at the highest dose activity change, negative = inhibition, most hits filed as inhibitors | 0.05% of 340,000 active | AID 493014; active = well fitted inhibition curve with a large enough effect in the signal ratio, with a control signal flat, not every such curve was filed as active; inconclusive = small, poorly fitted or top-dose-only effect, or effect the other way, or a change in a side signal; the % refers to the signal ratio;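 also: plate controls were basal doxycycline-induced cells for no effect and cells given 10 µM MG132 for full effect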
#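 Concentration-response series (up to 46 uM) were applied to TMD8 dual-reporter cells for 4 h at 37C with doxycycline. Green/red ratio, after filter-overlap correction, defined %Activity; red signal alone was normalised to basal cells and zero luminescence.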
# Pin1 inhibitor: human Pin1 inhibition | Q13526 | Pin1 FP peptide displacement, HiFluor488, 10 min | Potency, µM (top dose mostly 115 µM), for inactives: top-dose activity, negative = inhibition, most hits filed as inhibitors | 0.009% of 390,000 active; active = well fitted inhibition curve with a large enough effect in the polarisation, with a control signal flat, not every such curve was filed as active; inconclusive = small, poorly fitted or top-dose-only effect, or effect the other way, or a change in a side signal; inactive = no such curve, though single readings can be large or run the other way; the % refers to the polarisation
# B2AR arrestin: agonists driving beta-arrestin recruitment to human beta2-adrenergic receptor | beta-arrestin recruitment to beta2AR, cell-based reporter | Potency, µM (doses to about 46.1 µM), for inactives: at the top dose activation, hits mostly activators | 0.02% of 330,000 active | AID 492947;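 also: 0% = DMSO controls and full agonism = EC100 isoproterenol or metaproterenol; nearly all actives have a fitted effect of over 65% in size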
# The depositor's hits bear a star; i = inactive; ? = inconclusive; . = no result given; [ ] = remark or other dose. Hits are enriched below; roughly 0.42% of the tested compounds scored in any of these assays. Unless noted, calls follow the shape of the dose curve; as a rule, active = well fitted curve in the direction sought with a large enough effect; inconclusive = small, poorly fitted or top-dose-only effect, or another doubt; inactive = no such curve, though single readings can be large; an effect the other way counts as inactive or inconclusive. Unless noted, % is scaled to controls: 0 for no effect and ±100 for the full control effect; potency is read from the fitted curve at half-maximal effect.
SMILES,Tb PFK inh,PGK inhibitor,GLS inhibitor,BCR signal inh,Pin1 inhibitor,B2AR arrestin
CCC(c1ccccc1)C(CC)c1cc(O)c(O)c(O)c1 (stereo not given),.,-9%,11µM*,.,1%,.
C[C@@H](O[C@H]1OCCN(Cc2n[nH]c(=O)[nH]2)[C@@H]1c1ccc(F)cc1)c1cc(C(F)(F)F)cc(C(F)(F)F)c1,.,.,-1%,.,.,.
COc1cc2ncnc(N(C)Cc3cccs3)c2cc1-c1ccc2c(c1)OCO2,.,.,.,.,6%,.
Cn1cc(/C=N/NC(N)=S)c2ccccc21,0%,4%,26%,?,1%,7%
O=c1c2ccccc2nc2sc(Nc3cccc(N4CCNCC4)c3)nn12,.,.,.,.,21%,.
COc1cc(/C=C2\N=C3CCCCCN3C2=O)ccc1O,3%,3%[11.5 µM],-1%,?,?,-2%
O=C(O)c1ccc(-c2ccc(/C=c3/sc4nc5ccccc5n4c3=O)o2)cc1Cl,-19%,10µM*,10µM*,?,?,0%
N#Cc1c2ccc(O)cc2n2ccccc12,1%,-8%,11µM*,?,?,0%
CC(C)(C)c1ccc(/C=N/NC(=S)NCc2ccccc2)cc1,-1%,1%,2%,5%,7%,0%
CCCC(=O)OCCNc1cc(Sc2nccn2C)c2nonc2c1[N+](=O)[O-],?,4%,1%,2.9µM*,4%,-2%
CCOC(=O)c1sc2nc3c(SCCC(=O)O)cc(C(=O)c4cc(OC)ccc4O)cn3c(=O)c2c1C,-1%,-15%,5.6µM*,?,?,0%
CCc1nc2ccc(C(=O)N3CCN(c4cccc(OC)c4)CC3)cc2nc1CC,1%,-8%,9%,-1%,1%,-1%
Cc1ccc(Nc2ncnc3ccccc23)cc1,1%,8%,0%,?,0%,0%
O=C1/C(=C\c2ccco2)SC(=S)N1C1CCCCC1,4%,.,.,?,.,0%
CO[C@@]1(NC(=O)CSC[C@@H](N)C(=O)O)C(=O)N2C(C(=O)O)=C(CSc3nnnn3C)CS[C@@H]21,.,.,23%,.,.,.
NCCCC[C@H]1NC(=O)[C@H](CCC(=O)O)NC(=O)c2cc([N+](=O)[O-])cc(I)c2OCC[C@@H](C(N)=O)NC1=O,5%,?,?,3%,14µM*,-1%
C=CCNC(=S)N/N=C/c1cn(C)c2ccccc12,-2%,1%,?,18µM*,1%,?
NC(=O)c1ccc(N2CCN(c3ccccc3O)CC2)c([N+](=O)[O-])c1,-7%,-2%,11µM*,-1%,-8%,0%
Cn1cnc2c1c(=O)n(Cc1cccc(F)c1)c(=O)n2C,-4%,-9%,-23%,2%,-1%,0%
Oc1ccccc1N1CCN(c2ccc3ccccc3n2)CC1,1%,-1%,10µM*,0%,0%,0%
COc1ccc2ncnc(NCc3cccs3)c2c1-c1ccc2c(c1)OCO2,.,.,.,.,-6%,.
CC1=NN(C(N)=S)C(=O)C1N=Nc1ccc(Cl)cc1 (stereo not given),1%,-2%,-9%,11%,-1%,?
C=CCNC(=S)N/N=C/c1ccc(C(C)(C)C)cc1,-5%,-4%,5%,11µM*,-1%,?
O=C(Oc1c(CN2CCOCC2)cc(Cl)c2cccnc12)c1ccccc1Cl,1%,0%,?,?,3%,3.5µM*
Cc1cccc(C(=O)NC2C(=O)NNC2c2ccc(Cl)cc2)c1 (stereo not given),-4%,i,7.9µM*,?,-10%,0%
CCOc1cccc(N)c1,0%,-4%,-7%,?,-4%,16µM*
O=C(Cc1ccc(-n2c(=O)c3ccccc3n(Cc3ccc(F)cc3)c2=O)cc1)NCC1CCCO1 (stereo not given),5%,3%,2%,8.2µM*,12%,-1%
